Reference: PubChem BioAssay AID1159580 (chemical genetic matrix, 2015)
In all, about 5,500 compounds went through this assay and about 2,000 (36%) were called active. Inconclusive results (about 18%) are left out. No stated cut-off is given here; in the data, active means normalized growth mostly below about 0.91 (no sharp cut-off); inconclusive means no clear call, values can overlap the other calls; inactive means mostly above about 0.92. This is one part of the list.

Test: chemical genetic growth profiling, strain panel (AID 1159580);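 further: tested at 20 µM; growth read once vehicle control cultures reached saturation at 30 °C; 1 = growth at the plate median or of vehicle wells; lower values mean less growth of the strain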
Conditions: growth OD

Measured: normalized growth

CC(=O)N=c1sc(S(N)(=O)=O)nn1C
inactive: S. cerevisiae deletion strains, locus YJR075W, strain HOC1, hits give low values 1 | S. cerevisiae deletion strains, locus YKL009W, strain mrt4, hits give low values 1 | S. cerevisiae deletion strains, locus YKL068W, hits give low values 1 | S. cerevisiae deletion strains, locus YKL085W, strain MDH1 (second series), hits give low values 1.01 | S. cerevisiae deletion strains, locus YKL085W, strain MDH1, hits give low values 1.01 | S. cerevisiae deletion strains, locus YKL160W, strain elf1, hits give low values 1.01 | S. cerevisiae deletion strains, locus YKL190W, strain CNB1, hits give low values 1.01 | S. cerevisiae deletion strains, locus YKR001C, strain vps1, hits give low values 0.998 | S. cerevisiae deletion strains, locus YKR026C, strain gcn3, hits give low values 1.01 | S. cerevisiae deletion strains, locus YKR091W, strain srl3, hits give low values 1 | S. cerevisiae deletion strains, locus YLL001W, strain dnm1, hits give low values 1.01 | S. cerevisiae deletion strains, locus YLL026W, hits give low values 1.01 | S. cerevisiae deletion strains, locus YLL041C, strain sdh2, hits give low values 1.01 | S. cerevisiae deletion strains, locus YLR027C, strain aat2, hits give low values 1.01 | S. cerevisiae deletion strains, locus YLR039C, strain RIC1, hits give low values 1.02 | S. cerevisiae deletion strains, locus YLR058C, strain SHM2, hits give low values 1.01 | S. cerevisiae deletion strains, locus YLR102C, strain apc9, hits give low values 1 | S. cerevisiae deletion strains, locus YLR113W, strain HOG1, hits give low values 1.07 | S. cerevisiae deletion strains, locus YLR221C, strain rsa3, hits give low values 1 | S. cerevisiae deletion strains, locus YLR258W, strain gsy2, hits give low values 1.01 | S. cerevisiae deletion strains, locus YLR262C, strain YPT6 (second series), hits give low values 1.02 | S. cerevisiae deletion strains, locus YLR262C, strain YPT6, hits give low values 1.04 | S. cerevisiae deletion strains, locus YLR268W, strain sec22, hits give low values 1 | S. cerevisiae deletion strains, locus YLR320W, strain mms22, hits give low values 1.04 | S. cerevisiae deletion strains, locus YLR330W, strain CHS5, hits give low values 1.01 | S. cerevisiae deletion strains, locus YLR342W, strain FKS1 (second series), hits give low values 1.08 | S. cerevisiae deletion strains, locus YLR342W, strain FKS1, hits give low values 1.02 | S. cerevisiae deletion strains, locus YLR357W, strain rsc2, hits give low values 1.03 | S. cerevisiae deletion strains, locus YLR370C, strain arc18, hits give low values 1.01 | S. cerevisiae deletion strains, locus YLR371W, strain rom2, hits give low values 1.02 | S. cerevisiae deletion strains, locus YLR384C, strain iki3, hits give low values 1 | S. cerevisiae deletion strains, locus YLR418C, strain cdc73, hits give low values 1.04 | S. cerevisiae deletion strains, locus YML016C, strain PPZ1, hits give low values 1.01 | S. cerevisiae deletion strains, locus YML032C, strain rad52, hits give low values 0.993 | S. cerevisiae deletion strains, locus YML120C, strain ndi1, hits give low values 1 | S. cerevisiae deletion strains, locus YML124C, strain tub3, hits give low values 1.01 | S. cerevisiae deletion strains, locus YMR058W, strain fet3, hits give low values 1.01 | S. cerevisiae deletion strains, locus YMR078C, strain ctf18, hits give low values 1.01 | S. cerevisiae deletion strains, locus YMR125W, strain sto1, hits give low values 1.01 | S. cerevisiae deletion strains, locus YMR129W, hits give low values 1.01 | S. cerevisiae deletion strains, locus YMR205C, strain PFK2, hits give low values 1.01 | S. cerevisiae deletion strains, locus YMR223W, strain ubp8, hits give low values 1.03 | S. cerevisiae deletion strains, locus YMR231W, strain pep5, hits give low values 1.01 | S. cerevisiae deletion strains, locus YMR307W, strain GAS1, hits give low values 1.03 | S. cerevisiae deletion strains, locus YNL067W, strain RPL9B, hits give low values 0.988 | S. cerevisiae deletion strains, locus YNL071W, strain lat1, hits give low values 1.01 | S. cerevisiae deletion strains, locus YNL128W, strain TEP1, hits give low values 1.04 | S. cerevisiae deletion strains, locus YNL153C, strain GIM3, hits give low values 0.979 | S. cerevisiae deletion strains, locus YNL183C, strain NPR1, hits give low values 0.984 | S. cerevisiae deletion strains, locus YNL209W, strain ssb2, hits give low values 1.01 | S. cerevisiae deletion strains, locus YNL233W, strain BNI4, hits give low values 0.967 | S. cerevisiae deletion strains, locus YNL248C, strain rpa49, hits give low values 1.02 | S. cerevisiae deletion strains, locus YNL250W, strain rad50, hits give low values 1.04 | S. cerevisiae deletion strains, locus YNL271C, strain bni1, hits give low values 1 | S. cerevisiae deletion strains, locus YNL298W, strain CLA4, hits give low values 1.01 | S. cerevisiae deletion strains, locus YNL307C, strain MCK1, hits give low values 1.02 | S. cerevisiae deletion strains, locus YNL322C, strain KRE1 (second series), hits give low values 1.01 | S. cerevisiae deletion strains, locus YNR049C, strain mso1, hits give low values 1.01 | S. cerevisiae deletion strains, locus YNR052C, strain pop2, hits give low values 1.02 | S. cerevisiae deletion strains, locus YOL006C, strain TOP1, hits give low values 0.974 | S. cerevisiae deletion strains, locus YOL012C, strain htz1 1.13 | S. cerevisiae deletion strains, locus YOL147C, strain pex11, hits give low values 1.01 | S. cerevisiae deletion strains, locus YOR001W, strain rrp6, hits give low values 1.01 | S. cerevisiae deletion strains, locus YOR061W, strain CKA2, hits give low values 1.01 | S. cerevisiae deletion strains, locus YOR069W, strain VPS5, hits give low values 1.01 | S. cerevisiae deletion strains, locus YOR070C, strain gyp1, hits give low values 1.02 | S. cerevisiae deletion strains, locus YOR080W, strain dia2, hits give low values 1.02 | S. cerevisiae deletion strains, locus YOR083W, strain WHI5, hits give low values 1.01 | S. cerevisiae deletion strains, locus YOR106W, strain vam3, hits give low values 1.01 | S. cerevisiae deletion strains, locus YOR136W, strain idh2, hits give low values 0.997 | S. cerevisiae deletion strains, locus YOR144C, strain elg1, hits give low values 0.997 | S. cerevisiae deletion strains, locus YOR184W, strain ser1, hits give low values 1.02 | S. cerevisiae deletion strains, locus YOR231W, strain MKK1, hits give low values 1.08 | S. cerevisiae deletion strains, locus YOR265W, strain rbl2, hits give low values 1.01 | S. cerevisiae deletion strains, locus YOR270C, strain vph1, hits give low values 1.02 | S. cerevisiae deletion strains, locus YOR290C, strain snf2, hits give low values 1.03 | S. cerevisiae deletion strains, locus YOR316C, strain cot1, hits give low values 1 | S. cerevisiae deletion strains, locus YPL051W, strain arl3, hits give low values 1.01 | S. cerevisiae deletion strains, locus YPL055C, strain LGE1, hits give low values 0.939 | S. cerevisiae deletion strains, locus YPL078C, strain atp4, hits give low values 1.01 | S. cerevisiae deletion strains, locus YPL106C, strain sse1, hits give low values 1.03 | S. cerevisiae deletion strains, locus YPL240C, strain hsp82, hits give low values 1.01 | S. cerevisiae deletion strains, locus YPL241C, strain CIN2, hits give low values 1.01 | S. cerevisiae deletion strains, locus YPL256C, strain CLN2, hits give low values 1.08 | S. cerevisiae deletion strains, locus YPR119W, strain clb2, hits give low values 1 | S. cerevisiae deletion strains, locus YPR141C, strain kar3, hits give low values 1.01 | S. cerevisiae deletion strains, locus YPR163C, strain tif3, hits give low values 1.01 | S. cerevisiae deletion strains, locus YPR167C, strain met16, hits give low values 1 | S. cerevisiae deletion strains, strain wtn01, hits give low values 1 | S. cerevisiae strains, strain wild type, hits give low values 1
